Assay outcomes as filed in PubChem.
This is a sample that favours compounds with a hit; in the whole collection about 9.4% have one here.
HTT aggregate – qHTS Multiplex Assay to Identify Dual Action Probes in a Cell Model of Huntington: Aggregate Formation (GFP). Potency, µM (series often up to 46.1 µM), inactives show at the top dose activity change, negative = inhibition, hits mostly inhibitors. PC12 HttQ103-GFP aggregates, Acumen cytometry, 40 h. hit rate 1.1% among 220,000; note: potency is the fitted concentration of half-maximal effect; % is set by controls: 0 for no effect and ±100 for the full control effect; nearly all actives have a fitted effect of over 60% in size
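Using laser scanning cytometry, GFP-positive aggregates were counted after lysis of PC12 cells induced with 100 nM tebufenozide to express HTT exon 1 Q103–GFP. Compounds were tested in titration.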
IMPase inh – qHTS Assay for Identifying the Cell-Membrane Permeable IMPase Inhibitors; Inositol monophosphatase 1 (Rattus norvegicus), P97697; CHO-M1 cells, IP1 accumulation, HTRF TR-FRET ratio; AID 901, 2007; 120,000 tested, under 10 active; inhibition (IP1 accumulation), % at 46.1 µM; active = well fitted curve in the direction sought with a large enough effect in the signal ratio, not every such curve was filed as active; inconclusive = small, poorly fitted or top-dose-only effect, or a change in a side signal; inactive = no such curve, though single readings can be large or run the other way; the % refers to the signal ratio;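 note: cells stimulated with carbachol in lithium chloride buffer; plate controls were DMSO basal wells for no effect and reference inhibitor wells for full effect; higher means more IMPase inhibition seen as more IP1 and lower FRET ratio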
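CHO-M1, 2000 cells/well, cultured 16–30 h; cpd up to 46 uM; carbachol (50 uM solution, stimulation buffer w/ 50 mM LiCl, pH 7.4), 30 min 37C; IP-One TR-FRET, 10 min RT; Ex 320/Em 665, 620; Hill-fit AC50.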
IMPase Li cell – qHTS Assay for Identifying the Cell-Membrane Permeable IMPase Inhibitors: Potentiation with Lithium. CHO-M1 cells, IP1 TR-FRET (IP-One), carbachol + lithium. Potency, µM (series often up to 59.4 µM), for the others: at the top dose activity, negative = IMPase inhibition, usual class: inhibitors. hit rate 0.35% among 210,000. AID 1457, 2008;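 note: IP1 builds up when IMPase is blocked and the TR-FRET signal falls; potency is the fitted concentration of half-maximal effect; plate controls were basal vehicle for no effect and high inhibitor control for full effect; nearly all actives have a fitted effect of over 50% in size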
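Test compounds were applied to CHO-M1 cells previously cultured for 16–30 h at 2000 per well. A small lithium amount accompanied them; after 30 min at 37C, IP1 was quantified by TR-FRET.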
HTT ATP protect – qHTS Multiplex Assay to Identify Dual Action Probes in a Cell Model of Huntington: Cytoprotection (ATP); hit rate 0.14% among 230,000; Potency, µM (top dose mostly 56.4 µM), for inactives: cytoprotection (ATP increase), actives largely listed as activators; PC12 HTT-Q103 induced, cytoprotection, ATP luminescence, 40 h; note: potency is the fitted concentration of half-maximal effect; % of control where 0% means no effect; nearly all actives have a fitted effect of over 45% in size
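Stable PC12 Q103-GFP cells in serum-supplemented, phenol red-free DMEM; induction by tebufenozide at 100 nM final; compound dose series; cell viability quantified luminescently from ATP.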
HPGD block – qHTS Assay for Inhibitors of HPGD (15-Hydroxyprostaglandin Dehydrogenase); 15-hydroxyprostaglandin dehydrogenase [NAD(+)] (Homo sapiens), P15428; purified HPGD, NADH fluorescence kinetic, PGE2 substrate; Potency, µM, without a hit: at the highest dose activity change, negative = inhibition, actives largely listed as inhibitors; hit rate 4.3% among 150,000; AID 894, 2007; active = well fitted inhibition curve with a large enough effect, not every such curve was filed as active; inconclusive = small, poorly fitted or top-dose-only effect, or another doubt; inactive = no such curve, though single readings can be large or run the other way; note: potency is the fitted concentration of half-maximal effect; % is set by controls: 0 for no effect and ±100 for the full control effect
Target sequence (P15428 whole entry, looked up): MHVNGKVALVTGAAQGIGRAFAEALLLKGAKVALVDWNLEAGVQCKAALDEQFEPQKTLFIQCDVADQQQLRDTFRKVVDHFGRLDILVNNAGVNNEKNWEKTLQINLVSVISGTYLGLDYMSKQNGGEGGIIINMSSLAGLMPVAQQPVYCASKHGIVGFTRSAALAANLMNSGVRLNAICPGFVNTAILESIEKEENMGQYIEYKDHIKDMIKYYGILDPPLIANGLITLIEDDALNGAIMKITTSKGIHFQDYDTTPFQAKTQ
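20 nM HPGD preincubated 15 min at room temperature with compound in 50 mM Tris-HCl pH 8, 0.01% Tween 20. Started with 1 mM NAD+ and 30 uM prostaglandin E2; NADH fluorescence (360/450 nm) read 5 times over 30-s intervals, last minus first.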
ALDH1A1 block – qHTS Assay for Inhibitors of Aldehyde Dehydrogenase 1 (ALDH1A1). Potency, µM (doses to about 75.3 µM), without a hit: at the highest dose activity, negative = inhibition, usual class: inhibitors. hit rate 7.3% among 220,000. Aldehyde dehydrogenase 1A1 (Homo sapiens), P00352. AID 1030, 2008. Purified ALDH1A1, NADH fluorescence, propionaldehyde substrate; active = well fitted inhibition curve with a large enough effect, not every such curve was filed as active; inconclusive = small, poorly fitted or top-dose-only effect, or another doubt; inactive = no such curve, though single readings can be large or run the other way;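 note: potency is the fitted concentration of half-maximal effect; plate controls were no enzyme wells and a reference inhibitor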
Target sequence (P00352 whole entry, looked up): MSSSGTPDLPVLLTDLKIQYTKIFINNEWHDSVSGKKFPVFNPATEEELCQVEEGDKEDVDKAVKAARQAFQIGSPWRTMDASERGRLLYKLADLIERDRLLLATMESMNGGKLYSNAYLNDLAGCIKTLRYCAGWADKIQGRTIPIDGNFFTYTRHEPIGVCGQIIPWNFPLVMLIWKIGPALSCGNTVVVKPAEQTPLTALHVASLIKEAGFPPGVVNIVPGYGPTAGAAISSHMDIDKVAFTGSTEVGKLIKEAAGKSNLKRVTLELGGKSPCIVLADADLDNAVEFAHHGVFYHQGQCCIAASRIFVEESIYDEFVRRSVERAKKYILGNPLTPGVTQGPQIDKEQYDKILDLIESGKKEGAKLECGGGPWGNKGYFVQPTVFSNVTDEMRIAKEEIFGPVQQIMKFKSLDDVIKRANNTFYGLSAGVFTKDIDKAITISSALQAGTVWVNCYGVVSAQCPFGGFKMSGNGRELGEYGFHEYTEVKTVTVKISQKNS
Active calls of the source: *; u = inconclusive; x = no result given; [ ] = another dose, or the depositor's remark. Unless noted, calls come from the whole dose curve; as a rule, active = well fitted curve in the direction sought with a large enough effect; inconclusive = small, poorly fitted or top-dose-only effect, or another doubt; inactive = no such curve, though single readings can be large; an effect the other way counts as inactive or inconclusive.

SMILES	HTT aggregate	IMPase inh	IMPase Li cell	HTT ATP protect	HPGD block	ALDH1A1 block
C/C(CS(=O)(=O)c1ccccc1)=N\O	-5%[9.22 µM]	x	1%	11%	x	13%
Cc1ccc(Cl)cc1N1CCN(CC(=O)Nc2ccc3[nH]c(=O)[nH]c3c2)CC1	-6%	6	20%[38.3 µM]	3%[10 µM]	-7%	22µM*
O=C(Nc1ccccc1)N1CC2(CCN(C(=O)c3ccco3)CC2)C1	x	x	2%	u	-9%	2%
CC(=O)Nc1ccc(C(=O)Nc2nc(-c3cccnc3)cs2)cc1	13%	x	2%	0%[10 µM]	x	10µM*
CCCC(=O)NC(=S)Nc1ccccc1C(F)(F)F	19%	24	-13%[38.3 µM]	8%	-14%	u
Cc1ccc(/C=C/C(=O)Nc2ccc(Oc3ccccc3)cc2)o1	-17%	13	15%	-17%[10 µM]	25µM*	24µM*
Cc1ccc(-c2csc(Nc3ccc(S(N)(=O)=O)cc3)n2)o1	-9%	x	10%	7%	x	2.2µM*
Cc1ccc(N2C(=O)[C@@H]3C(C(=O)C(c4ccccc4)c4ccccc4)=NN[C@@H]3C2=O)cc1	-7%	-10	-9%	43%[10 µM]	-14%	22µM*
Cc1ccc(C(=O)COC(=O)CCC(=O)Nc2ccc(Oc3cc(C)ccc3C(C)C)cc2)cc1	x	2	x	x	x	x
CCOC(=O)C1C(=O)C=C(c2cccc(NS(C)(=O)=O)c2)CC1c1ccco1 (stereo not drawn)	-7%	4	6%	-28%[10 µM]	-22%	20µM*
COc1ccc(-c2nc3n(c(=O)c2C#N)CCS3)cc1	-11%	x	-10%	x	x	2%
COc1ccc(N(C(C)C(=O)Nc2cccnc2)S(C)(=O)=O)cc1 (stereo not drawn)	6%[9.22 µM]	x	7%	-1%[10 µM]	x	9%
Fc1ccccc1C1c2cccn2CCN1C(=S)Nc1cccc(Br)c1 (stereo not drawn)	3%	x	18%	-20%	x	u
O=C(Nc1ccc(-c2nnc3n2CCCCC3)cc1)c1cnccn1	6%	u	-15%[38.3 µM]	9%	10µM*	3%
CCCn1c(=O)c2c(c3ccccc31)OC(C)C(=O)N2 (stereo not drawn)	6%	-6	2%[38.3 µM]	-3%[1.9 µM]	-4%	6%
O=C1c2ccccc2S(=O)(=O)N1Cc1nc2ccccc2s1	2%	-1	-3%[38.3 µM]	-70%[10 µM]	-13%	-10%
Cc1c(C)c2c(c(C)c1OC(=O)CCC(=O)O)CC[C@@](C)(CCC[C@H](C)CCC[C@H](C)CCCC(C)C)O2	14%	x	x	21%	x	x
CN(c1ccccc1)S(=O)(=O)c1cccc(NC(=O)Cn2cnc3c2c(=O)n(C)c(=O)n3C)c1	u	-4	x	20%[10 µM]	x	12%
CCn1nnnc1SCC(=O)c1cc(Cl)ccc1OC	6%[9.22 µM]	x	1%	15%[10 µM]	x	u
COC(=O)c1[nH]c2ccc(F)cc2c1NC(=O)CCN1CCN(Cc2ccc3c(c2)OCO3)CC1	-1%	19	9%[38.3 µM]	-15%	u	u
Cc1ccc(/C=N/NC(=O)Cc2cccn2C)s1	-7%	x	22%	3%[10 µM]	7.1µM*	3%
CN(C)C(=S)c1ccccc1	-1%[9.22 µM]	x	x	12%[10 µM]	x	7.1µM*
CCNc1ncc2nc(-c3ccc(OC)cc3)c(=O)n(Cc3ccc(F)cc3)c2n1	x	x	u	23%	x	u
FC(F)(F)c1cc(NC(=S)NC23CC4CC(CC(C4)C2)C3)cc(C(F)(F)F)c1	x	x	54%	-43%	-3%	0%
CCOCCCNC(=O)c1ccc(N(C)S(=O)(=O)c2ccc(OC)cc2)cc1	-14%	1	30%[38.3 µM]	12%	1.6µM*	-11%
SMILES	HTT aggregate	IMPase inh	IMPase Li cell	HTT ATP protect	HPGD block	ALDH1A1 block
O=C(Nc1ccccc1)N1CC[C@@]2(CCCN(C(=O)c3cccc(F)c3)C2)C1	x	x	3%	14%	-1%	-3%
O=C(CSc1nnc(-c2ccccn2)n1Cc1ccccc1)N1CCCC1	-23%	-6	6%	20%[10 µM]	28µM*	-11%
O=C(C1=C[C@@H](c2ccc(C(F)(F)F)cc2)C[C@@H](OCc2ccc(CO)cc2)O1)N1CCN(Cc2ccc3c(c2)OCO3)CC1	10%[9.22 µM]	x	6%	-15%[10 µM]	x	13µM*
COc1ccccc1NC(=O)c1sc2cccc(Cl)c2c1Cl	x	9	x	x	x	x
Cc1cccc(C)c1NC(=O)/C(=C/c1ccco1)c1ccccc1	-10%	2	7%[38.3 µM]	-14%	-10%	u
CCOC(=O)C1=C(c2ccccc2)NC(=S)NC1c1ccc(Cl)c([N+](=O)[O-])c1 (stereo not drawn)	2%	x	-1%	x	-24%	0.71µM*
Cc1c(C(=O)O)sc2nc(CSc3nnc(-c4ccc(F)cc4)n3C)[nH]c(=O)c12	-9%	x	-7%	-12%	x	19µM*
CC(=O)NC1C(c2nc3ccccc3s2)=C(c2ccccc2)C(=O)N1c1ccc(C)cc1 (stereo not drawn)	10%	8	4%[38.3 µM]	-9%[10 µM]	-24%	7.9µM*
CCCCCCN	x	x	7%	-16%	-9%	-3%
Clc1ccc(-c2nnc3n2CCCC3)cc1Cl	-6%	-10	-11%[38.3 µM]	7%	32µM*	-5%
Cc1ccccc1-c1nn2c(-c3ccccc3)nnc2s1	-28%	11	7%[38.3 µM]	-79%	28µM*	u
COc1ccc(NC(=O)CSc2ccc(F)cc2)cc1S(=O)(=O)N1CCCCC1	3%	x	9%	11%[10 µM]	-2%	15µM*
CC1=NOC(=O)/C1=C\c1ccc(-c2ccc(Cl)cc2Cl)o1	-27%	-6	18%[38.3 µM]	-43%	1.8µM*	10µM*
O=C(O)CCSc1nc2ccccc2s1	5%	-8	17%[38.3 µM]	9%	u	25µM*
COC(=O)[C@@H](NC(=O)O[C@@H]1C(=O)c2cc(Br)ccc2O[C@H]1c1ccc2c(c1)OCO2)C(C)C	x	x	14%	-22%	-6%	-5%
CCNC(=O)[C@@H]1O[C@@H](n2cnc3c(NCc4ccccc4)ncnc32)[C@@H](O)[C@H]1O	x	x	x	-15%[1.9 µM]	x	x
CCN(CC)S(=O)(=O)c1ccc(N=Cc2c(C)c(C#N)c(=O)n(C)c2O)cc1	15%	x	-2%	10%[10 µM]	-21%	u
O=C(NC(c1ccccc1)c1ccccn1)c1cccc([N+](=O)[O-])c1 (stereo not drawn)	6%	x	7%	-15%	x	14µM*
